Test results published in PubChem BioAssay AID624125 (The Scripps Research Institute Molecular Screening Center, 2012).
Out of some 360,000 compounds screened, about 2,600 (0.72%) were called active.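 The calls were made as follows: active = inhibition above its plate's cutoff, the mean inhibition of sample wells plus 3 SD (cut at about 27% in these data); inactive = the rest.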 The full list was thinned out, with actives kept by preference.

These compounds were tested against Muscarinic acetylcholine receptor M4 (Homo sapiens) (UniProt P08173) (assay: CHRM4 blockers of acetylcholine calcium response – CHO cells, Fluo-8 calcium fluorescence, primary screen (AID 624125;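 also: 0% = acetylcholine EC80 with DMSO and 100% = DMSO without agonist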)). Conditions: CHO-hM4 cells, ACh EC80, Fluo-8 calcium fluorescence; at 3 µM; hits give high values.
Chain of Muscarinic acetylcholine receptor M4 (Homo sapiens) (P08173 whole entry, looked up): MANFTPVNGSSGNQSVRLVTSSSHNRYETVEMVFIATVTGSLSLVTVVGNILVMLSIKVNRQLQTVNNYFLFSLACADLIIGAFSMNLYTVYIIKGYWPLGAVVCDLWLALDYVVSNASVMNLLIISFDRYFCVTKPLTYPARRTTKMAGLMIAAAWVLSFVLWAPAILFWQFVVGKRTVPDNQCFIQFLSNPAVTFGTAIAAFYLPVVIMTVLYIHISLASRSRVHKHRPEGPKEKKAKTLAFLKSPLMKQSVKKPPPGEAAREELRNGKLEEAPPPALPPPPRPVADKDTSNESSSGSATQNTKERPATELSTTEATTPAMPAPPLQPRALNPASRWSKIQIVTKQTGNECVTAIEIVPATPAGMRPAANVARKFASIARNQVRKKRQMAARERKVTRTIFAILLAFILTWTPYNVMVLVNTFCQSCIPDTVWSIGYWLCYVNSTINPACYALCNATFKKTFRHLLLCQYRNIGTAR

inhibition, active:
Cn1nc(C(F)(F)F)c(C(=O)Nc2cccc(C(F)(F)F)c2)c1SCc1ccc(Cl)cc1 33.8%, O=C(Cc1ccc(Cl)cc1)NC(=S)Nc1ccccc1O 59%, CCCCCCCCn1c2c(c(=N)c3c1CCC3)CCCC2 36.8%, COc1cc(/C=C2/SC(=S)N(Cc3ccccc3)C2=O)cc(OC)c1O 34.3%, CN(C)CCOC(=O)C(c1ccccc1)C1(O)CCCC1 (centres undefined) 98%, CCN(CC)CCCC(C)n1c2nc(=O)[nH]c(=O)c-2nc2cc(Cl)ccc21 (centres undefined) 38.6%, CN1CCC[C@@H]1CCO[C@](C)(c1ccccc1)c1ccc(Cl)cc1 97.7%, COc1ccccc1C(CNC(=O)c1ccc(C)c(S(=O)(=O)N2CCCCC2)c1)N(C)C (centres undefined) 51.6%, c1ccc2c(c1)CSc1sccc1C2=C1CCNCC1 97.6%, Cc1sc2c(c1C)c(=O)n(-c1ccccc1)c(=O)n2CC(=O)NCC1CCCO1 (centres undefined) 27.2%, Cc1sc2ncnc(N3CCC(C(=O)Nc4ccc(F)cc4Cl)CC3)c2c1C 46.6%

inhibition, inactive:
COc1ccc(C(CNC(=O)c2cccc(S(=O)(=O)Nc3ccc(Br)cc3)c2)N(C)C)cc1 (centres undefined) 1.87%, O=C(c1ccccc1F)N1CCN(S(=O)(=O)c2ccc(Br)cc2)CC1 3.23%, CCc1nc2c(OCc3ccccc3)cccn2c1N(C)C(=O)c1ccco1 8.33%, N/C(=N\OC(=O)CCCC(=O)O)c1ncc(C(F)(F)F)cc1Cl 3.64%, COC(=O)c1ccccc1NC(=O)CN(Cc1ccc(Cl)cc1)S(C)(=O)=O 1.99%, CCCOc1ccccc1C(=O)NCCCC(=O)O -1.85%, CCc1nc2c(OCc3ccc(C(F)(F)F)cc3)cccn2c1N(C)C(=O)CC(C)C 3.96%, COc1ccc([C@H]2C[C@@H](n3cc(COC(=O)c4ccccc4)nn3)[C@H](O)CN2C(=O)c2cccs2)cc1 -7.8%, COc1cc2c(cc1OC)C(c1cccc([N+](=O)[O-])c1)=NCC2 -14.9%, COc1ccc(C(=O)NC2CC(C)(C)Cc3c2cnn3-c2ccccc2)c(OC)c1 (centres undefined) -2.19%, CCc1nc2c(OCc3ccc(Cl)cc3Cl)cccn2c1N(C)C(=O)C(C)C -17.6%, O=C(CN1CCCCCC1)Nc1ccc(Cl)cc1F -14.1%, CCCCNCCS(=O)(=O)NCc1ccccc1 7.64%, COc1cc(/C=C(/NC(=O)c2ccccc2)C(=O)Nc2cccc(O)c2)c([N+](=O)[O-])cc1OC -11.4%, COC(=O)c1cccc(-n2[nH]nnc2=S)c1 2.86%, CC1CCCCC1NC(=O)CN1CCC(O)(c2ccc3c(c2)OCO3)CC1 (centres undefined) -5.57%, CCCCOc1ccc(C(C)(O)CCN2CCOCC2)cc1 (centres undefined) 3.58%, COc1ccc(NS(=O)(=O)c2ccc(N3CCOCC3)c(NC(=O)c3ccccc3Br)c2)cc1 -9.67%, CS(=O)(=O)N1CCN(CC(=O)NC2CCCC2)CC1 1.25%, FC(F)(F)c1cccc(-c2cc3ccccc3nc2N2CCCC2)c1 2.79%, C/C(=N\NS(=O)(=O)c1ccc(Cl)cc1)c1ccc(NC(=O)c2ccco2)cc1 7.91%, O=C(CN1CCc2ccccc21)NC(c1ccccc1)c1ccccc1 -1.96%, Cn1c(CCC(=O)Nc2ccccc2F)nnc1SCC(=O)Nc1ccccc1Cl -10.1%, Cc1cc(O)ccc1NC1=CC(=O)CC(C)(C)C1 2.61%, CC(C)=CCCC1(C)C=Cc2c(ccc3c2[nH]c2cc(O)c(C)cc23)O1 (centres undefined) -7.94%, O=C(/C=C/[C@H]1O[C@@H](n2ccc(=O)[nH]c2=O)[C@H](O)[C@@H]1O)NCc1ccccn1 -0.74%, COC(=O)c1ccccc1Sc1c(/C=N/OCc2ccc(Cl)cc2)c(C(F)(F)F)nn1C -7.11%, O=[N+]([O-])c1ccc(CN2CC(N3CC=CC3)CS2(=O)=O)cc1 (centres undefined) -1.16%, O=C(NNC(=O)C1C2CCC(C2)C1C(=O)O)c1ccc(Cl)cc1 (centres undefined) 2.59%, C=C(C)c1cccc(C(C)(C)NC(=O)NC2CCCC2)c1 4.8%, CC(=O)NC(c1cccc(F)c1)c1nc(-c2cccc(F)c2)cs1 (centres undefined) -12%, CCOc1ccc(NS(=O)(=O)c2ccc(C(=O)NC3CCN(Cc4ccccc4)CC3)cc2)cc1 6.63%, CCOc1cc(-c2noc(CCCC(=O)NC3CCCCC3)n2)ccc1OC -15.3%, Cc1ccc(CN2CCN(Cc3ccc(OCCO)cc3)CC2CCO)o1 (centres undefined) 2.78%, CCOc1ccc(N(CC)S(=O)(=O)c2cccc3nsnc23)cc1 4.82%, Cc1ccc(OCCCC(=O)N2CCOCC2)c(C)c1 -1.8%, CCc1cccc(NC(=O)COC(=O)c2cc(=O)c3ccccc3o2)c1 -0.31%, Cc1ccc(C)c(NC(=O)C(OC(=O)c2ccc(C)s2)c2ccccc2)c1 (centres undefined) -13.1%, CCN(CC(=O)Nc1ccccc1OC)C(=O)CC1CC2CCC1C2 (centres undefined) 0.94%, CCS(=O)(=O)N1CCCC(C(=O)NCCCN(C)Cc2ccccc2)C1 (centres undefined) 6.16%, CC(C)(O)C#Cc1ncc(C(F)(F)F)cc1Cl 3.84%, COC(=O)c1ccccc1NC(=O)C1CC(=O)N(c2ccc(OC)cc2)C1 (centres undefined) -8.44%, Cc1cc(NS(=O)(=O)c2ccc(NC(=S)NC(=O)c3ccc(F)cc3Cl)cc2)no1 9.04%, CCOC(=O)N1CCN(C(=O)c2cn(C)c3ccc(S(=O)(=O)N(CC)CC)cc3c2=O)CC1 -13.5%, CCOc1ccc(S(=O)(=O)Nc2ccc(C(=O)NCCCN3CCCC3=O)cc2)cc1 -0.83%, O=C(OC1CC2CC1[C@H]1CCCCN1C2=O)N1CCOCC1 (some centres undefined) -3.15%, O=C(Nn1cnc2ccccc2c1=O)c1ccc(F)cc1Cl 0.01%, CCN1CCN(c2ccc(S(=O)(=O)N3CCCCC3)cc2NC(=O)c2cccc(NC(C)=O)c2)CC1 -6.66%
